Experiment [1] deals with Progesterone receptor (Homo sapiens) (UniProt P06401). Nature of the experiment: qHTS assay to identify small molecule agonists of the progesterone receptor (PR) signaling pathway (AID 1346784; calls by dose curve; note: nearly all actives have a fitted effect of over 30% in size). The method, boiled down:
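PR-UAS-bla HEK 293T cells (beta-lactamase reporter under UAS) in 2% charcoal-stripped FBS, dosed with 23 nL compound after 6 hr, incubated 16hr at 37C. LiveBLAzer B/G FRET substrate added, fluorescence read after 2 hours.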
For orientation: Quantitative high-throughput screening tests each substance at several concentrations.

A short description of experiment [2]: qHTS assay to identify small molecule agonists of the progesterone receptor (PR) signaling pathway - cell viability counter screen (AID 1346799; calls by dose curve; note: nearly all actives have a fitted effect of over 45% in size). The method, boiled down:
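Counter screen in the PR-UAS-bla HEK293T wells (2% charcoal-stripped FBS, 16 h compound exposure at 37 C) after the bla read. CellTiter-Glo added, 30 min at room temperature, luminescence read as cell viability.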

Experiment [3] can be described thus: qHTS assay to identify small molecule antagonists of the TGF-beta/Smad signaling pathway - cell viability counter screen (AID 1346824). Note: nearly all actives have a fitted effect of over 50% in size. The method, boiled down:
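SBE-bla HEK 293T cells, incubated overnight, then compound plus 0.25 ng/mL TGF-beta1 (stock added) for 5 hr at 37 C. Viability was read in the same wells by CellTiter-Glo luminescence after 30 min at room temperature.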

A short description of experiment [4]: qHTS assay to identify small molecule agonists of the TGF-beta/Smad signaling pathway - cell viability counter screen (AID 1346829). Note: top concentration of the series differs between compounds; nearly all actives have a fitted effect of over 45% in size. The method, boiled down: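 Tox21 qHTS format: SBE-bla HEK 293T cells treated with DMSO-dissolved compounds for 5 hr; CellTiter-Glo luminescence after 30 min at room temperature.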
Experiment [5] can be described thus: qHTS assay to identify small molecule agonists of the TGF-beta/Smad signaling pathway (AID 1346859; active = well fitted activation curve with a large enough effect in the signal ratio in the repeat runs, not every such curve was filed as active; the % refers to the signal ratio; note: series mostly up to about 77 µM). The gist of the method: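 SBE-bla HEK293T cells plated overnight, then compound exposure for 5 h at 37 C. Beta-lactamase reporter read with LiveBLAzer B/G FRET substrate after 2 h at room temperature, fluorescence at 405 nm excitation, 460/530 nm emission.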
Experiment [6] is described as follows: Human pregnane X receptor (PXR) small molecule agonists, qHTS cell viability counter screen (AID 1346977). Note: nearly all actives have a fitted effect of over 50% in size. The method, boiled down:
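PXR-Luc HepG2 cells (2,000/well, 5% charcoal-stripped FBS) preincubated 5 hr, then exposed to compounds 24 hr at 37 C. Viability read in the same wells by CellTiter-Fluor fluorescence, reagent added at 23 hr, 1 hr incubation.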

Experiment [7] in a line: Caspase-3/7 induction in HepG2 cells by small molecules, qHTS assay (AID 1346978). Note: nearly all actives have a fitted effect of over 15% in size. The method, boiled down:
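Wild-type HepG2 cells, 2,000/well, settled 5 hr at 37 C and 5% CO2, then compound-treated for 17 hr; caspase-3/7 activity read by luminescent Caspase-Glo 3/7 after 30 min at room temperature.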

Experiment [8] can be described thus: Caspase-3/7 induction in CHO-K1 cells by small molecules, qHTS cell viability counter screen (AID 1346979). Note: nearly all actives have a fitted effect of over 35% in size. The gist of the method: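 Wild-type CHO-K1 cells (1,500/well) treated with compound after 5 h plating; after 16 h at 37C, viability read as CellTiter-Fluor fluorescence following 1 h reagent incubation, in the same wells as the caspase read.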
The nature of experiment [9]: Caspase-3/7 induction in CHO-K1 cells by small molecules, qHTS assay (AID 1346980). Note: nearly all actives have a fitted effect of over 15% in size. The method, boiled down:
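Wild-type CHO-K1 cells exposed to compounds for 17hr at 37 C, 5% CO2. Caspase-3/7 activity then measured by Caspase-Glo 3/7 luminescence after 30min at room temperature.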

The nature of experiment [10]: Caspase-3/7 induction in HepG2 cells by small molecules, qHTS cell viability counter screen (AID 1346981). Note: series mostly up to about 92 µM; nearly all actives have a fitted effect of over 30% in size. The method, boiled down:
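Fluorescence read-out of live-cell protease activity (CellTiter-Fluor) after 1 hr with reagent. This was measured in the same wells as the caspase-3/7 luminescence, on HepG2 cells exposed to DMSO-dissolved compounds for 16 hr at 37 C.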

Experiment [11] addresses Nuclear receptor subfamily 1 group I member 2 (Homo sapiens) (UniProt O75469). Nature of the experiment: Human pregnane X receptor (PXR) small molecule agonists, qHTS assay (AID 1346982). Note: nearly all actives have a fitted effect of over 35% in size. Note: potency is the fitted concentration of half-maximal effect. The gist of the method:
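HepG2 PXR-Luc reporter line, 5% charcoal-stripped FBS; 5 hr pre-incubation, compound (DMSO) 24 hr at 37 C/5% CO2; ONE-Glo 30 min RT; luminescence read-out.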

The target of experiment [12] is Cytochrome P450 2D6 (Homo sapiens) (UniProt P10635). The experiment can be described thus: Cytochrome P450 Family 2 Subfamily D Member 6 (CYP2D6) small molecule antagonists: luciferase reporter qHTS assay (AID 1671196). Note: nearly all actives have a fitted effect of over 50% in size. Note: potency is the fitted concentration of half-maximal effect. The gist of the method:
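Luminogenic proluciferin substrate, CYP2D6 enzyme; 10 min RT preincubation with compound, NADPH regeneration system added, 1 h RT. Stop/detection reagent, 20 min RT, luminescence read (RLU). Signal proportional to CYP activity.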

In experiment [13] the target is Thyrotropin-releasing hormone receptor (Homo sapiens) (UniProt P34981). Nature of the experiment: qHTS assay to identify small molecule antagonists of the thyrotropin-releasing hormone receptor (TRHR) signaling pathway (AID 1346877; active = well fitted inhibition curve with a large enough effect in the repeat runs, not every such curve was filed as active; note: series mostly up to about 51 µM). The method, boiled down:
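HEK293/TRHR cells, 18 h, 37 °C; Ca2+ dye 2 h; cpd 5 min RT; TRH 1 nM final; fluorescence read 3 min, 1 s intervals; 15 concs, triplicate.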

Experiment [14] has the same target. Nature of the experiment: qHTS assay to identify small molecule agonists of the thyrotropin-releasing hormone receptor (TRHR) signaling pathway (AID 1346891; calls by dose curve; note: series mostly up to about 58 µM). The method, boiled down:
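HEK293 cells expressing TRHR plated 18 h at 37 C/5% CO2, calcium dye-loaded 2 h at 37 C, then compound added (agonist mode); kinetic calcium fluorescence read 3 min at 1 s intervals; 15 concentrations in triplicate.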

A short description of experiment [15]: qHTS assay to identify small molecule antagonists of the progesterone receptor (PR) signaling pathway - cell viability counter screen (AID 1346798). Note: nearly all actives have a fitted effect of over 50% in size. Note: potency is the fitted concentration of half-maximal effect. The gist of the method:
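PR-UAS-bla HEK293T cells, 3,000/well in 2% charcoal-stripped FBS medium, dosed with compounds plus R5020 agonist and incubated 16 h at 37C. Viability then measured in the same wells by CellTiter-Glo luminescence after 30 min at RT.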

The target of experiment [16] is Nuclear receptor subfamily 1 group I member 2 (Rattus norvegicus) (UniProt Q9R1A7). Nature of the experiment: Rat pregnane X receptor (rPXR) activation by small molecules, qHTS assay (AID 1346983). Note: nearly all actives have a fitted effect of over 20% in size. Note: potency is the fitted concentration of half-maximal effect. Conditions: rPXR luciferase reporter cells, One-Glo luminescence, 24 h; max activation: stronger effect = higher value. The gist of the method: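 Cell-based rPXR activation assay: rPXR cells, 2,000 per well, rested 5hr at 37 C, then exposed to compounds in DMSO for 24 hr at 37 C. Luciferase activity read by One-Glo luminescence after 30 min at room temperature.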
Sequence of Nuclear receptor subfamily 1 group I member 2 (Rattus norvegicus) (Q9R1A7 whole entry, looked up): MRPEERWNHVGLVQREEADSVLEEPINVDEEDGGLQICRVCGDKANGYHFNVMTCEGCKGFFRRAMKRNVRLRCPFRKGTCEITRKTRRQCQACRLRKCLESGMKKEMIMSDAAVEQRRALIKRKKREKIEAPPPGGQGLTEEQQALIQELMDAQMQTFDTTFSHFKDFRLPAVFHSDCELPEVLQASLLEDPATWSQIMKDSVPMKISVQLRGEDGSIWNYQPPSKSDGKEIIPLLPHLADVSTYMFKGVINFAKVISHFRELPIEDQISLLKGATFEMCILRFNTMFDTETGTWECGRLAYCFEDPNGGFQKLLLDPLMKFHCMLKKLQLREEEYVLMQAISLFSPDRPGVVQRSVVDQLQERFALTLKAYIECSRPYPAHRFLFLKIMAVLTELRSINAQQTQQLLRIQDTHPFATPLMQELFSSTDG

Experiment [17] deals with Nuclear receptor subfamily 1 group I member 2 (Homo sapiens) (UniProt O75469). Nature of the experiment: CYP3A4 induction through human pregnane X receptor (PXR) by small molecules, qHTS assay (AID 1346984). Note: nearly all actives have a fitted effect of over 40% in size. Note: potency is the fitted concentration of half-maximal effect. The method, boiled down:
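HepG2-derived DPX-2 line carrying PXR plus a CYP3A4-promoter luciferase reporter; cells plated 5 hr, compound-exposed 24 hr at 37C. CYP3A4 activity probed with 3uM (final) Luciferin-IPA for 3hr, then luciferase read after One-Glo.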

For experiment [18] the target is unchanged. The experiment can be described thus: Human pregnane X receptor (PXR) activation by small molecules, qHTS assay (AID 1346985). Note: nearly all actives have a fitted effect of over 40% in size. Note: potency is the fitted concentration of half-maximal effect. The method, boiled down:
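DPX-2 cells (HepG2 co-transfected with a PXR response element and a CYP3A4-promoter luciferase construct) were seeded at 2,000 per well, rested 5 hr at 37C, then exposed to DMSO-dissolved compounds for 24 hr. Activation was read as luciferase luminescence.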

In experiment [19] the target is Progesterone receptor (Homo sapiens) (UniProt P06401). Nature of the experiment: qHTS assay to identify small molecule antagonists of the progesterone receptor (PR) signaling pathway (AID 1346795; active = well fitted inhibition curve with a large enough effect in the signal ratio in the repeat runs, not every such curve was filed as active; the % refers to the signal ratio; note: potency is the fitted concentration of half-maximal effect). The gist of the method: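 PR-UAS-bla HEK293T cells with beta-lactamase reporter under UAS control, in 2% charcoal-stripped FBS, treated with compounds plus 1 nM promegestone (R5020, final) for 16 hr at 37C. Read-out: FRET beta-lactamase substrate fluorescence after 2 hr at room temperature.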
Sequence of Progesterone receptor (Homo sapiens) (P06401 whole entry, looked up): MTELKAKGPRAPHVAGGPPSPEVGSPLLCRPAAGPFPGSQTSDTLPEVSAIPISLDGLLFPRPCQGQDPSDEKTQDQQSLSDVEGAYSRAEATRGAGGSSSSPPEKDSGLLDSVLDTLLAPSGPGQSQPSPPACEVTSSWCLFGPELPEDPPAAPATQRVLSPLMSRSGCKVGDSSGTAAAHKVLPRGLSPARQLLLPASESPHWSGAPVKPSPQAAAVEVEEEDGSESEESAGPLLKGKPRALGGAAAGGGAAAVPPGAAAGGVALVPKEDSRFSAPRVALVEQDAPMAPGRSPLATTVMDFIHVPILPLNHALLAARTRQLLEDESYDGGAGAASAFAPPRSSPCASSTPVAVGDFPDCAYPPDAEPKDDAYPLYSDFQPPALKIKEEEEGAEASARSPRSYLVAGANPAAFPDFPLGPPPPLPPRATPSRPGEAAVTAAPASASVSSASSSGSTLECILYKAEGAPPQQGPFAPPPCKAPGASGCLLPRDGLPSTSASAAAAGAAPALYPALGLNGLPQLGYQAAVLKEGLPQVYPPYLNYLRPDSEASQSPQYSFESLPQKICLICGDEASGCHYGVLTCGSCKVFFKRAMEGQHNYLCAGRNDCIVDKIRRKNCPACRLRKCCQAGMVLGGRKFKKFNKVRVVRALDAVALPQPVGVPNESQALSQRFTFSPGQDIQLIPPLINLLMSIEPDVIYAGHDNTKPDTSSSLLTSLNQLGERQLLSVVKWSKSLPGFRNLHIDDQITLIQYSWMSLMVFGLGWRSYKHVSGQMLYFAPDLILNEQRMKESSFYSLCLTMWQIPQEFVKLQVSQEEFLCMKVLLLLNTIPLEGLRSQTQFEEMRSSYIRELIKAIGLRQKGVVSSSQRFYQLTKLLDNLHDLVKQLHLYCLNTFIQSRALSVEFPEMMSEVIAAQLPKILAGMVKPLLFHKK

A number with no mark means an inactive call. Inconclusive results are not listed. Active and inactive are the calls of the source. Unless noted, calls come from the whole dose curve; as a rule, active = well fitted curve in the direction sought with a large enough effect in the repeat runs; inconclusive = weak or mixed curves; inactive = no such curve, though single readings can be large; an effect the other way counts as inactive or inconclusive.
% is set by controls: 0 for no effect and ±100 for the full control effect.

Sequence of Cytochrome P450 2D6 (Homo sapiens) (P10635 whole entry, looked up): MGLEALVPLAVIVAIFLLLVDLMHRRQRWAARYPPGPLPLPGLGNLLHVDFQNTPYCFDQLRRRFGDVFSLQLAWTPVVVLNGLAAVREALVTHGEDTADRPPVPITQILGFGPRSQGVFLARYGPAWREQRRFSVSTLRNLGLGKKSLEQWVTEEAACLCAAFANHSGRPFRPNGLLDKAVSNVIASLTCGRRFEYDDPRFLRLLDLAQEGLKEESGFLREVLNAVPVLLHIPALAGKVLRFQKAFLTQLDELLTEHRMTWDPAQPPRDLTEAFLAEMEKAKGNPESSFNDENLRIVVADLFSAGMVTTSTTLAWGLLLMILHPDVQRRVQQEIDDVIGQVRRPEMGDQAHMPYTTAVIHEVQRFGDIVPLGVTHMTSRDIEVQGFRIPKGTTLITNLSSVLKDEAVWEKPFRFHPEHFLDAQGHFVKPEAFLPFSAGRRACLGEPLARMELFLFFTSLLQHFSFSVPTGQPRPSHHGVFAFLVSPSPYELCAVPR
Sequence of Thyrotropin-releasing hormone receptor (Homo sapiens) (P34981 whole entry, looked up): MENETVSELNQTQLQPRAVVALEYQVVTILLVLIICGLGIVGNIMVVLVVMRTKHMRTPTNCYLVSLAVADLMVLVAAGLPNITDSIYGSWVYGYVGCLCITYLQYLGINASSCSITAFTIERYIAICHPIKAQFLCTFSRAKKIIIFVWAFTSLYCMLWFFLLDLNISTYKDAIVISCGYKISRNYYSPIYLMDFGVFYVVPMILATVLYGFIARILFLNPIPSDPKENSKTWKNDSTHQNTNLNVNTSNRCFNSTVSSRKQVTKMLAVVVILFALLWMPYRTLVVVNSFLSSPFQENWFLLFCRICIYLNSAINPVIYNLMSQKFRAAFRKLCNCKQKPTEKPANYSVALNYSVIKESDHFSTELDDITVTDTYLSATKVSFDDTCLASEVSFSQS
Sequence of Nuclear receptor subfamily 1 group I member 2 (Homo sapiens) (O75469 whole entry, looked up): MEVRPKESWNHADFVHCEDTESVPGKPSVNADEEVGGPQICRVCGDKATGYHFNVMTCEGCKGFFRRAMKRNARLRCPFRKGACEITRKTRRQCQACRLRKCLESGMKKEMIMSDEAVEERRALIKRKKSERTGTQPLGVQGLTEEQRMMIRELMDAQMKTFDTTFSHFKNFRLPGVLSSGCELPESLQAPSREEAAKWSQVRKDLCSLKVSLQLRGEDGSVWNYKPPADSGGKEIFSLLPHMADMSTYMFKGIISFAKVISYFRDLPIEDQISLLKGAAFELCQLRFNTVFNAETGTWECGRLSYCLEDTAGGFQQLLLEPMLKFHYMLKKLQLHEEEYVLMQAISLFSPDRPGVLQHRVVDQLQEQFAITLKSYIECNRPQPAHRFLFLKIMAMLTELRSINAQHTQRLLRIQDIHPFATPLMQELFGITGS

Regarding `Oc1ccc2c(c1)OCO2`, the outcome in experiment [1], in [5] and in experiment [7] was inactive. In addition, the Potency result in experiment [2], in experiment [3], in [4], in experiment [6], in experiment [8] and in [9] was “inactive” each time. Besides, the Potency entry in experiment [10] and in [11] was “inactive” in each case. The Potency in [12] was 39.6 µM (active).

Turning to `O=C1Nc2cc(Cl)ccc2Oc2ccccc21`, the compound was called inactive in [1], in [5], in [13] and in experiment [7]. Besides, the Potency result in experiment [3], in experiment [14], in experiment [6], in experiment [8], in experiment [9] and in experiment [11] was “inactive” each time. In experiment [12], the Potency entry was “inactive”.

For the compound `Nc1ccc(C(=O)Nc2ccccc2N)cc1`, the Potency in experiment [15] was 13.3 µM (active); in experiment [11] it was 8.41 µM (active); in [16] it was 3.55 µM (active); in experiment [18], 11.2 µM (active). Besides, the Potency entry in [3], in experiment [4], in experiment [9], in [10], in experiment [17] and in [12] was “inactive” in each case. For the same compound, in experiment [5], the compound was classed as inactive.

Turning to `CC(=O)O[C@@H]1C(=O)O[C@@H]2[C@H]1OC(=O)[C@@H]2OC(C)=O`, the call in [1], in experiment [5], in experiment [13] and in experiment [7] was inactive. In addition, the Potency result in experiment [15], in experiment [2], in experiment [3], in experiment [4], in experiment [14] and in experiment [6] was “inactive” each time. Further, the Potency entry in experiment [8], in experiment [9], in experiment [10], in experiment [11] and in [12] was “inactive” throughout.

`COc1ccccc1OC(=O)Oc1ccccc1OC`: the outcome in experiment [1], in experiment [5] and in experiment [13] was inactive. For the same compound, the Potency result in experiment [15], in experiment [2], in experiment [3], in [4], in experiment [14] and in experiment [6] was “inactive” throughout. The Potency result in [8], in experiment [9], in experiment [10], in experiment [11], in experiment [17] and in experiment [18] was “inactive” each time. The max activation in [16] is -1.11%.

Regarding `c1ccc(OCc2ccc(CCCN3CCOCC3)cc2)cc1`, the outcome in experiment [1], in experiment [5], in experiment [13] and in experiment [7] was inactive. Besides, the Potency entry in [3], in [14], in experiment [9], in experiment [10], in experiment [17] and in [18] was “inactive” throughout. Besides, the Potency in experiment [11] was 2.37 µM (active); in [12] it was 15.5 µM (active).

As to `CCCCCOC(=O)c1ccc(O)cc1`, the Potency is 27.6 µM (active) in [19] and 71.8 µM (active) in experiment [12]. The Potency result in [3], in experiment [4], in experiment [6], in experiment [9] and in [10] was “inactive” in each case. Moreover, the outcome in experiment [5] and in [7] was inactive.

For the compound `CCCOc1ccc2nc(NC(=O)OC)[nH]c2c1`, the compound was called inactive in [1] and in [5]. Also, the Potency entry in [3], in experiment [4], in [6], in experiment [9], in experiment [10] and in experiment [12] was “inactive” in each case. Further, the Potency in [11] was 3.76 µM (active).

With `Oc1ccc(C(O)CNCCCCCCNCC(O)c2ccc(O)c(O)c2)cc1O` (stereo unspecified), the compound was called inactive in experiment [1], in experiment [5], in [13] and in [7]. In addition, the Potency result in [19], in [3], in [14], in experiment [6], in [9] and in experiment [10] was “inactive” throughout. The Potency result in experiment [11], in experiment [17] and in experiment [18] was “inactive” in each case. Besides, the max activation in experiment [16] was -3.6%.

As for `O=C(O)COC(=O)Cc1ccccc1Nc1c(Cl)cccc1Cl`, the compound was classed as inactive in experiment [1], in [5] and in [7]. The Potency result in experiment [2], in experiment [3], in [4], in [6], in experiment [9] and in [10] was “inactive” in each case. The Potency entry in experiment [11], in experiment [17], in experiment [18] and in experiment [12] was “inactive” in each case. For the same compound, the max activation in [16] is -0.166%.

Turning to `Cn1c(=O)c2c(ncn2CC(O)CO)n(C)c1=O` (stereo unspecified), the outcome in experiment [1], in experiment [5] and in experiment [13] was inactive. For the same compound, the Potency result in experiment [19], in [15], in experiment [3], in [14], in [6] and in experiment [8] was “inactive” each time. Also, the Potency result in [9], in experiment [10], in experiment [11], in experiment [17], in experiment [18] and in experiment [12] was “inactive” each time. Moreover, the max activation in [16] was -1.09%.

Consider `Cl/C(=C\n1cncn1)c1ccc(Cl)cc1Cl`, for which the compound was called inactive in [1], in experiment [5] and in experiment [13]. Moreover, the Potency entry in experiment [3], in experiment [14], in experiment [6], in [8], in experiment [9] and in experiment [18] was “inactive” in each case. For the same compound, the max activation in experiment [16] is -0.206%. Besides, the Potency in experiment [17] is 22.4 µM (active); in experiment [12], 15.5 µM (active).

The values above are taken from PubChem BioAssay (Tox21).
